For nine compounds, z-score and composite z-score results are on record in PubChem BioAssay.

Molecules are shown by their SMILES. Active and inactive are the calls of the source. Unless noted, no rule for the calls is given here.

Assay [1] in a line: resazurin metabolic signal in HepG2 cells – cell-based, resazurin fluorescence, 24 h, PK04 Diversity Set, profiling panel (AID 1172). The note with it: HepG2 viability, higher = more signal. (Alamar Blue is a resazurin reagent that responds to reducing activity.)
Assay [2] is described as follows: budding yeast growth changes without added modifier – OD600, strain BY4716, 24 h, basal condition, primary screen (AID 1173). The note with it: S. cerevisiae BY4716 growth, OD600, 24 h; higher = more signal, called active from +8 up or from −8 down.
The nature of assay [3]: viability profiling in MM1S myeloma cells – cell-based, resazurin fluorescence, basal, 24 h, PK04 Diversity Set, profiling panel (AID 1174).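 Also: MM1S multiple myeloma cell line.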 The conditions noted are these: higher = more signal, called active from +8 up or from −8 down.
For assay [4], the target named is Dihydroorotate dehydrogenase (quinone), mitochondrial (Plasmodium falciparum (isolate 3D7)) (UniProt Q08210). The assay can be described thus: inhibition of P. falciparum DHODH – biochemical, C-terminal His tag, absorbance 600 nm, primary screen (AID 1175).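 Also: recombinant parasite enzyme with a five histidine tag at its C terminus.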 The conditions noted are these: PfDHODH enzyme, DCIP absorbance 600 nm; higher = more signal, called active from +8 up or from −8 down.

The nature of assay [5]: inhibition of PAO1 biofilm formation – strain PAO1, LB-PBS medium, absorbance 600 nm, primary screen (AID 1176). The conditions noted are these: P. aeruginosa PAO1 growth/biofilm, A600, 12 h; higher = more signal.
A short description of assay [6]: growth modulation of vineyard yeast isolate – strain RM11-1a, OD600, basal, 24 h, primary screen (AID 1177).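 Also: cultures grown under basal conditions with no added stressor.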 The conditions noted are these: S. cerevisiae RM11-1a growth, OD600, 24 h; higher = more signal, called active from +8 up or from −8 down.
Assay [7] can be described thus: growth of efflux-deficient E. coli DRC39 – strain DRC39, OD650, 24 h, E. coli filamentation inducers, primary screen (AID 1178).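 Also: growth measured as culture turbidity by optical density at 650 nm.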 The conditions noted are these: E. coli DRC39 acrAB, higher = more signal, called active from +8 up or from −8 down.
Assay [8] in a line: growth of efflux-deficient E. coli DRC39 – strain DRC39, OD650, 48 h, E. coli filamentation inducers, primary screen (AID 1179).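 Also: screen aims at cell division blockers that make cells filament.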 The conditions noted are these: E. coli DRC39 delta-acrAB growth, higher = more signal, called active from +8 up or from −8 down.
Assay [9] can be described thus: viability profiling in RPMI8226 myeloma cells – cell-based, resazurin fluorescence, basal, 24 h, PK04 Diversity Set, profiling panel (AID 1180).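 Also: RPMI8826 multiple myeloma cell line at 5000 cells per well.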 The note with it: higher = more signal.
Assay [10] concerns the target E3 ubiquitin-protein ligase XIAP (Homo sapiens) (UniProt P98170). Kind of assay: small molecules binding XIAP protein – biophysical, small-molecule microarray, fluorescence 635 nm, primary screen (AID 1181).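 Also: score merges 667 nm emission and signal to noise over triplicate slides.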 The conditions noted are these: higher = more signal.
For assay [11], the system named is XIP peptide (Xip251-270) binding. The assay can be described thus: XIP fragment 251-270 binding compounds – biochemical, small-molecule microarray, fluorescence 635/667 nm, 0.1 µg/mL protein, primary screen (AID 1182). The note with it: fluorescent protein binding, 635 nm, higher = more signal, called active from +8 up or from −8 down.
In assay [12] the test system is XIP peptide (Xip251-270). The assay can be described thus: compounds binding XIP fragment 251-270 – biochemical, small-molecule microarray, fluorescence 635/667 nm, 0.5 µg/mL protein, primary screen (AID 1183). The conditions noted are these: fluorescence 635 nm, higher = more signal.
The nature of assay [13]: blood-stage malaria parasite viability loss – strain 3D7, DAPI fluorescence, 100 nL, primary screen (AID 1184).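 Also: parasites grown inside human red blood cells in medium with human serum.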 The note with it: P. falciparum 3D7 growth, 3 d, higher = more signal.
Assay [14] deals with Homeobox protein Hox-A13 (Mus musculus) (UniProt Q62424). Kind of assay: disruptors of Hoxa13 oligonucleotide interaction – biochemical, fluorescence polarization, labeled oligonucleotide, primary screen (AID 1185). The note with it: Hoxa13:DNA binding, 15 min, higher = more signal, called active from +8 up or from −8 down. For orientation: In fluorescence polarisation assays a small probe gives low polarisation when free and higher when bound to something large.

Assay [15] can be described thus: blockers of DNA damage checkpoint Chk1 activation – imaging, HeLa, hydroxyurea, phospho-Chk1 antibody, percent positive cells, primary screen (AID 1186). The note with it: hydroxyurea-induced phospho-Chk1 immunofluorescence imaging, higher = more signal.
Assay [16] is described as follows: blockers of DNA damage checkpoint Chk1 activation – imaging, HeLa, hydroxyurea, phospho-Chk1 nuclear intensity, primary screen (AID 1187). The note with it: hydroxyurea-induced phospho-Chk1 immunofluorescence imaging, higher = more signal.

Chain of Dihydroorotate dehydrogenase (quinone), mitochondrial (Plasmodium falciparum (isolate 3D7)) (Q08210 whole entry, looked up): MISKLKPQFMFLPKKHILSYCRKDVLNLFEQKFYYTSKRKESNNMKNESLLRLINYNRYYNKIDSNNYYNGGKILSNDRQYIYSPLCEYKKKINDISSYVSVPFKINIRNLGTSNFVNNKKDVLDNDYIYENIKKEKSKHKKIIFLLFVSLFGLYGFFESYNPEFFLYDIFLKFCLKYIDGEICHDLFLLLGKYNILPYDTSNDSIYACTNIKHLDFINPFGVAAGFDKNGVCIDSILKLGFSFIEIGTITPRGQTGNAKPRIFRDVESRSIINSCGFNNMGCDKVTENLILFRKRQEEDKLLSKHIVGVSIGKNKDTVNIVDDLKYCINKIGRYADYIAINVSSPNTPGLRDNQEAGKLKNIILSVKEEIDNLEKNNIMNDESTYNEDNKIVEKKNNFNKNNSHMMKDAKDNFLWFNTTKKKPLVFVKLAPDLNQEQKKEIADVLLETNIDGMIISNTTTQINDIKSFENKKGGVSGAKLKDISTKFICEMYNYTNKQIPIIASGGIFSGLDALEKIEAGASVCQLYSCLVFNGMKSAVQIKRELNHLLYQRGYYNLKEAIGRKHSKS
Chain of E3 ubiquitin-protein ligase XIAP (Homo sapiens) (P98170 whole entry, looked up, the tested form may be a part): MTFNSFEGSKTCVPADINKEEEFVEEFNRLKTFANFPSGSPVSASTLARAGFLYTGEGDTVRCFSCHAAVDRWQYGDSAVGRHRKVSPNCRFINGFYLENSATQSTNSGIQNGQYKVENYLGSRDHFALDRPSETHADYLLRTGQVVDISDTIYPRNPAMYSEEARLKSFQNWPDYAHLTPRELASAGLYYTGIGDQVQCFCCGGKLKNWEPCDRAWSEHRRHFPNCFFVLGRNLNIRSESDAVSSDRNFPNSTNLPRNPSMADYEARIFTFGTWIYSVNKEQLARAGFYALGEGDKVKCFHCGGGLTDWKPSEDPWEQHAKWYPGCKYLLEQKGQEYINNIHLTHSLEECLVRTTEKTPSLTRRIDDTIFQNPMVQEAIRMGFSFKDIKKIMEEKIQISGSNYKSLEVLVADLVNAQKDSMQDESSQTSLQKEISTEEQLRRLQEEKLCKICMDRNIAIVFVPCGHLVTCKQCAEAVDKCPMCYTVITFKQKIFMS
Chain of Homeobox protein Hox-A13 (Mus musculus) (Q62424 whole entry, looked up): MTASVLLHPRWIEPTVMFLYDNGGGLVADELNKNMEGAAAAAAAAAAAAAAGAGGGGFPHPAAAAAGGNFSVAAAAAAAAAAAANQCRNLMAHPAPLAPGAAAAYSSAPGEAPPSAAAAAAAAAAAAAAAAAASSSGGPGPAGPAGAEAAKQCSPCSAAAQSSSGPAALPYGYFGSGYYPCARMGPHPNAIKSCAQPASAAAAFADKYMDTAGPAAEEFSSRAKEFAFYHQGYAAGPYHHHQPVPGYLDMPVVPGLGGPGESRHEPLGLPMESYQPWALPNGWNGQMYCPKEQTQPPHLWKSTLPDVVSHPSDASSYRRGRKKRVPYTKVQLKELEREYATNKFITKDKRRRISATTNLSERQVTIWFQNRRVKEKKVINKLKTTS

As for `CCC(CC)C(O)C1C=CC2C(=O)N(c3ccccc3)C(=O)C2N1Nc1ccc([N+](=O)[O-])cc1` (centres undefined), the z-score is -0.536 in [1]; 0.593 (inactive) in assay [2]; -0.89 (inactive) in [3]; 0.862 (inactive) in assay [5]; 0.105 (inactive) in assay [6]; -0.667 (inactive) in assay [7]. Further, the z-score was -0.162 (inactive) in assay [8]; -0.587 in assay [9]; 1.38 in assay [13]; -3.49 (inactive) in assay [14]; -0.37 (inactive) in [15]; -1.56 (inactive) in [16]. Moreover, the composite z-score in assay [4] is 0.837 (inactive); in [10], 0.0855; in assay [11], 0.39 (inactive); in assay [12] it was 0.493.
Turning to `COCCOC(=O)N1C(=O)[C@@]2(c3ccccc31)[C@H](c1ccc(OCCO)cc1)N1[C@H](c3ccccc3)[C@H](c3ccccc3)OC(=O)[C@H]1[C@@H]2C(=O)N1CCCCCCC1`, the z-score in assay [1] is 1.11; in assay [2] it was 0.492 (inactive); in assay [3], 0.441 (inactive); in assay [5], 1.84 (inactive); in assay [6], 2 (inactive); in assay [7], -0.965 (inactive). Further, the z-score in assay [8] was -0.618 (inactive); in assay [9], 1.04; in [13], -2.08; in [14], -15.8 (active); in [15] it was -0.17 (inactive); in assay [16], 0.128 (inactive). Moreover, the composite z-score is 0.132 (inactive) in assay [4], 2.64 in [10], 8.16 (active) in [11] and 1.04 in assay [12].
Turning to `O=C1N[C@@H](Cc2ccccc2)C(=O)N2[C@@H]1C[C@@H](C(=O)O)[C@H]2c1ccc(O)cc1`, the z-score in assay [1] is -0.425; in assay [2], -1.14 (inactive); in [3], 0.746 (inactive); in [5] it was -0.13 (inactive); in [6], -0.319 (inactive); in assay [7], -0.143 (inactive). Moreover, the z-score is -0.803 (inactive) in assay [8]; 0.0674 in [9]; -0.394 in assay [13]; -2.41 (inactive) in assay [14]; -0.0256 (inactive) in [15]; 0.0853 (inactive) in [16]. The composite z-score in assay [4] was -0.708 (inactive); in assay [10], 0.0518; in [11], 0.24 (inactive); in assay [12], 0.649.
Turning to `C[C@]1(C(=O)NCC(F)(F)F)c2ccccc2C(=O)N(Cc2ccccc2)[C@H]1c1ccc(CO)cc1`, the z-score was -0.398 in assay [1]; 0.0742 (inactive) in assay [2]; 0.525 (inactive) in [3]; -0.0807 (inactive) in [5]; 0.433 (inactive) in assay [6]; 0.242 (inactive) in [7]. The z-score in assay [8] was 0.824 (inactive); in [9] it was 0.937; in [13] it was 0.169; in assay [14] it was -4.07 (inactive); in [15], -0.301 (inactive); in assay [16] it was -0.232 (inactive). Also, the composite z-score in assay [4] was 0.721 (inactive); in assay [10], -0.102; in assay [11], 0.636 (inactive); in assay [12] it was -0.0904.
As for `O=C1C2C=CC(C(O)c3cccc(O)c3)N(Nc3ccccc3)C2C(=O)N1c1ccccc1` (centres undefined), the z-score is -0.491 in assay [1]; -0.774 (inactive) in assay [2]; -1.05 (inactive) in [3]; 0.67 (inactive) in [5]; 0.196 (inactive) in assay [6]; -0.0671 (inactive) in assay [7]. The z-score in assay [8] was 0.0995 (inactive); in assay [9], -0.985; in assay [13], -0.267; in [14] it was -1.18 (inactive); in assay [15], 0.293 (inactive); in [16], 0.126 (inactive). Further, the composite z-score in assay [4] was -0.791 (inactive); in [10], -0.0806; in assay [11], -0.234 (inactive); in assay [12] it was 0.214.
On to `NC(=O)[C@H]1[C@@H]2C(=O)O[C@@H](c3ccccc3)[C@@H](c3ccccc3)N2[C@@H](c2ccc(O)cc2)[C@]12C(=O)Nc1ccccc12`, for which the z-score in assay [1] is -0.367; in assay [2], -0.376 (inactive); in assay [3] it was 0.0279 (inactive); in assay [5], 0.0332 (inactive); in assay [6] it was 0.575 (inactive); in assay [7], -0.145 (inactive). Besides, the z-score in assay [8] is 0.0129 (inactive); in [9] it was 0.417; in assay [13] it was 0.428; in [14] it was -5.09 (inactive); in [15], -0.154 (inactive); in [16] it was -0.112 (inactive). Moreover, the composite z-score is 0.0023 (inactive) in assay [4], -0.0559 in assay [10], -0.367 (inactive) in [11] and -0.764 in assay [12].
In the case of `CC(C)C[C@@H]1NC(=O)[C@@H]2C[C@H](C(=O)NCCCCCC[N+](C)(C)C)[C@H](c3cccc(OCCO)c3)N2C1=O`, the z-score in [1] is -0.482; in assay [2], 0.62 (inactive); in [3], -0.384 (inactive); in assay [5], 0.683 (inactive); in assay [6], -0.0613 (inactive); in assay [7], -0.466 (inactive). Also, the z-score is -1.15 (inactive) in assay [8]; -0.899 in assay [9]; 0.169 in assay [13]; -5.12 (inactive) in assay [14]; -0.282 (inactive) in assay [15]; -0.178 (inactive) in [16]. Also, the composite z-score in assay [4] was -0.317 (inactive); in assay [10] it was -0.227; in assay [11], 0.753 (inactive); in assay [12], 0.869.
For the compound `C=CCC(OC(C)=O)[C@@H]1[C@@H](N(Cc2cc3ccccc3o2)C(=O)c2ccc(-c3ccccc3)cc2)c2cc(OCCCO)ccc2N1C(=O)Cc1ccc(OC)cc1` (some centres undefined), the z-score in [1] is -0.716; in assay [2], 1.4 (inactive); in assay [3] it was -0.133 (inactive); in [5] it was 0.0672 (inactive); in assay [6], 0.708 (inactive); in assay [7], -0.384 (inactive). The z-score in [8] is -0.541 (inactive); in assay [9], -0.209; in assay [13], -0.846; in [14], -1.8 (inactive); in assay [15], 0.754 (inactive); in [16], 0.0035 (inactive). The composite z-score is 0.0211 (inactive) in assay [4], -0.0414 in [10], 0.112 (inactive) in assay [11] and 0.0332 in assay [12].
With `CCCCC=C[C@@H](NC(=O)c1ccccc1)c1ccccc1`, the z-score in assay [1] is -0.35; in assay [2], 0.483 (inactive); in assay [3], 0.0386 (inactive); in assay [5], 1.43 (inactive); in [6] it was 0.0455 (inactive); in [7], -1.44 (inactive). Besides, the z-score in assay [8] is -1.29 (inactive); in [9] it was -0.321; in [13] it was -1.47; in assay [14], 2.61 (inactive); in assay [15], 0.855 (inactive); in assay [16], 0.274 (inactive). For the same compound, the composite z-score is -0.845 (inactive) in assay [4], 0.0348 in assay [10], 0.558 (inactive) in assay [11] and 0.496 in [12].
